# An excerpt weighted towards active compounds, which were near 1.8% of everything screened.
# RPL19A-GFP yeast = yeast TOR pathway RPL19A-GFP modulation; S. cerevisiae RPL19A-GFP strain, flow cytometry, 3 h; active compounds read low; percent response vs DMSO, % at 10 µM; actives 0.3% (n = 330,000);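 active means percent response vs DMSO below 50%; inconclusive means fewer than 70 events counted for the yeast strain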;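 further: median channel GFP fluorescence of the barcoded RPL19A-GFP strain; ratio of sample median GFP to plate DMSO average so 100% = DMSO; lower means less RPL19A-GFP as with rapamycin TOR inhibition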
# Myeloid diff 2 = promotes myeloid progenitor differentiation. ER-HoxA9 myeloid progenitors, lysozyme-GFP differentiation, flow cytometry. calls only at 10 µM. actives 1% (n = 360,000). AID 624256;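 active means normalized GFP-positive differentiation at or above the plate's own cutoff, the solvent-only control mean plus 3 SD; inconclusive means no clear call, values can overlap the other calls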;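 further: cells exposed to compound for four days before flow analysis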
# LAP4 TOR yeast = modulators of TOR pathway LAP4-GFP in S. cerevisiae; S. cerevisiae LAP4-GFP multiplex, flow cytometry GFP, 3 h; median GFP as percent of DMSO wells; GFP response vs DMSO, % at 10 µM; actives 0.34% (n = 320,000); AID 2023;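 active means GFP response vs DMSO above a set limit, about the screen mean plus 3 SD, cut at about 150% in these data; inconclusive means under 70 cell events counted for the yeast strain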
# CIT2 TOR yeast = yeast TOR pathway CIT2-GFP modulation. actives 0.065% (n = 320,000). S. cerevisiae CIT2-GFP strain, flow cytometry, 3 h; 100 means same as DMSO wells. AID 2029. GFP response vs DMSO, % at 10 µM;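 active means GFP response relative to DMSO above a set limit, near the screen mean plus 3 SD, cut at about 150% in these data; inconclusive means Fewer than 70 cells measured for a yeast strain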;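 further: ratio of well median GFP fluorescence to mean of DMSO wells on the plate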
# MEP2 TOR yeast = alters MEP2-GFP fluorescence in TOR pathway yeast screen; actives 0.51% (n = 330,000); S. cerevisiae MEP2-GFP strain, flow cytometry GFP, 3 h; 100% = DMSO control level; GFP response vs DMSO, % at 10 µM;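 active means GFP response versus DMSO above a set limit, roughly screen mean plus 3 SD, cut at about 180% in these data; inconclusive means fewer than 70 cells counted for a yeast strain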;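 further: median GFP fluorescence of the barcode-gated MEP2-GFP cells per well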
# AGP1-GFP MLPCN = modulators of TOR pathway AGP1-GFP in S. cerevisiae. actives 0.02% (n = 320,000). S. cerevisiae AGP1-GFP multiplex flow cytometry, 3 h; GFP as percent of DMSO wells. GFP response vs DMSO, % at 10 µM;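 active means GFP response relative to DMSO above a set limit, near screen average plus 3 SD, cut at about 150% in these data; inconclusive means fewer than 70 cells counted for the yeast strain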;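 further: median GFP channel fluorescence of the gated AGP1 strain per well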
# LAP4-GFP pick2 = reconfirmed LAP4-GFP TOR pathway modulator in yeast. shares compounds with LAP4 TOR yeast. S. cerevisiae LAP4-GFP strain, flow cytometry GFP, 3 h. GFP response vs DMSO, % at 10 µM. actives 20% (n = 590). AID 2621;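 active means GFP signal as percent of the solvent control above about 150%, meaning raised reporter expression, limit read from the data; inconclusive means fewer than 70 cells counted in the well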;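 further: ratio of well median GFP fluorescence to plate DMSO mean so 100% = DMSO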
# MEP2-GFP pick2 = second confirmation of modulators of TOR reporter MEP2-GFP in yeast. shares compounds with LAP4 TOR yeast. GFP response vs DMSO, % at 10 µM. actives 10% (n = 590). S. cerevisiae MEP2-GFP strain, flow cytometry GFP, 3 h;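 active means GFP signal above 150% of the solvent control wells, that is a rise of more than half; inconclusive means fewer than 70 yeast cells counted in the well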;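 further: median channel GFP fluorescence of all gated yeast cells per well; ratio of median GFP to plate DMSO average so 100% = DMSO level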
# RPL19A-GFP pick2 = second confirmation of modulators of TOR reporter RPL19A-GFP in yeast | AID 2623 | shares compounds with LAP4 TOR yeast | S. cerevisiae RPL19A-GFP strain, flow cytometry GFP, 3 h; active compounds read low; 100% means same as DMSO wells | actives 3% (n = 590) | GFP response vs DMSO, % at 10 µM;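 active means under 65% GFP response relative to DMSO; inconclusive means yeast strain with under 70 measured events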;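 further: median GFP channel fluorescence per well over the all cells gate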
# CIT2-GFP pick2 = reconfirmed modulator of CIT2-GFP TOR reporter in yeast; shares compounds with LAP4 TOR yeast; actives 8% (n = 590); GFP response vs DMSO, % at 10 µM; S. cerevisiae CIT2-GFP strain, flow cytometry GFP, 3 h; DMSO control wells read 100%;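 active means GFP response vs DMSO above about 150%, limit read from the data; inconclusive means fewer than 70 events counted for a yeast strain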;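 further: median green fluorescence per well over all gated yeast cells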
# AGP1-GFP pick2 = reconfirmed modulator of AGP1-GFP TOR reporter in yeast; S. cerevisiae AGP1-GFP strain, flow cytometry GFP, 3 h; shares compounds with LAP4 TOR yeast; percent response vs DMSO, % at 10 µM; 590 tested, under 10 active; AID 2643;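 active means over 150 percent of DMSO response; inconclusive means yeast strain measured with under 70 events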;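 further: median GFP channel fluorescence over all cells without mother daughter split; sample median GFP divided by mean DMSO control so 100% equals DMSO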
# Yeast autofluor = yeast s288c autofluorescence artifact, counter-screen. shares compounds with LAP4 TOR yeast. AID 2757. fluorescence change (kMESF span) at 33 µM. 610 tested, under 10 active. S. cerevisiae s288c, 520 nm autofluorescence, flow cytometry, 3 h; active compounds read high; zero means same as solvent-only cells;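 active means fluorescence span over the dose series, or activity score, above about 33, limit read from the data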
# Yeast autofl DR = TOR screen hit shows autofluorescence in yeast s288c. shares compounds with LAP4 TOR yeast. S. cerevisiae s288c parental, compound autofluorescence, flow cytometry, 3 h. fluorescence change (span) at 33 µM. 110 tested, under 10 active. AID 488829;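 active means fluorescence change span, or the activity score built from it, above 25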
# TORC1 bypass gr = wildtype yeast growth loss with TORC1 bypass cells unaffected. shares compounds with LAP4 TOR yeast. S. cerevisiae BY4741 spot growth rating, 48-72 h; active compounds read low. growth rating (0-3) at 30 µM. 120 tested, under 10 active;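 active means growth rating at most 1 for wild type yeast while the TORC1 bypass strain still grows fully, rated 3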
# The depositor's hits bear a star; i = inactive; ? = inconclusive; · = no result given; + = active, no number.
SMILES,RPL19A-GFP yeast,Myeloid diff 2,LAP4 TOR yeast,CIT2 TOR yeast,MEP2 TOR yeast,AGP1-GFP MLPCN,LAP4-GFP pick2,MEP2-GFP pick2,RPL19A-GFP pick2,CIT2-GFP pick2,AGP1-GFP pick2,Yeast autofluor,others
N/C(=N\OC(=O)c1ccc(Cl)cc1Cl)c1ccccc1,93,i,257*,121,118,71,·,·,·,·,·,1.7,
O=S(=O)(Nc1c(O)ccc2ccccc12)c1ccc(F)cc1,98,i,119,104,108,114,·,·,·,·,·,·,
O=C1C2CC=CCC2C(=O)N1Cc1ccccc1 (stereo unspecified),97,i,101,92,97,96,·,·,·,·,·,·,
Nc1nc(Nc2ccccc2)nc(Nc2cccc(F)c2)c1[N+](=O)[O-],·,·,·,·,·,·,·,·,·,·,·,·,Yeast autofl DR=0.26;TORC1 bypass gr=3
O=[N+]([O-])c1cc(CN2CCCC2)c2cccnc2c1O,89,i,99,88,97,94,·,·,·,·,·,·,
Cc1[nH]n(-c2ccccc2)c(=O)c1C(c1ccccc1[N+](=O)[O-])C(C#N)C#N (stereo unspecified),105,i,168*,100,95,83,·,·,·,·,·,1.3,
N/C(Cc1ccc(Cl)c(Cl)c1)=N\OC(=O)c1cccs1,86,i,219*,111,115,63,·,·,·,·,·,1,
Cc1cn([C@H]2C[C@H](O)[C@@H](CCC(=O)NCC(c3ccccc3)c3ccccc3)O2)c(=O)[nH]c1=O,·,i,·,·,·,·,·,·,·,·,·,·,
N#Cc1c(SCC(=O)Nc2nccs2)nc2c(c1-c1ccco1)CCCC2,90,i,88,89,123,96,·,·,·,·,·,·,
CC1=NN(c2ccccc2)C(c2ccco2)C1 (stereo unspecified),·,i,·,·,·,·,·,·,·,·,·,·,
Cc1ccc(S(=O)(=O)Nc2ccc3c(c2)OCCO3)cc1,99,i,107,100,98,102,·,·,·,·,·,·,
CN1/C(=C\C(=O)c2ccco2)C(C)(C)c2ccccc21,81,?,180*,96,102,92,104,105,102,107,97,·,
CC[C@]12CCCN3CCc4c(n(c5ccccc45)C(=O)C1)C32 (stereo partly specified),82,·,167*,84,93,89,98,101,98,95,96,·,
Cc1c(Cc2ccccc2)c(NCCN(C)C)n2c(nc3ccccc32)c1C#N,109,i,198*,77,126,101,·,·,·,·,·,2,
CSC1=NS(=O)(=O)c2c(C)nn(C)c2S1,85,i,154*,68,92,94,·,·,·,·,·,0,Yeast autofl DR=0;TORC1 bypass gr=3
Cc1cc(/C=C2/SC(=S)N(c3cccc(Cl)c3)C2=O)c(C)n1-c1cccnc1,107,+,154*,120,154,106,·,·,·,·,·,3.5,
CCOC(=O)C1CCN(Cc2ccc3ccccc3c2)CC1,99,i,91,98,104,95,·,·,·,·,·,·,
O=C(CN1CCCc2ccccc21)NC(=O)NCc1ccccc1,100,i,112,105,101,109,·,·,·,·,·,·,
CCN(c1ccccc1)S(=O)(=O)c1ccc(OC)c(NC(=O)c2cc(F)c(F)c(F)c2F)c1,95,i,177*,93,114,117,100,100,101,98,97,·,
COc1ccc([C@@]2(C(C)C)ON(c3ccccc3C(F)(F)F)C2=O)cc1,96,i,106,104,93,97,118,106,104,106,97,-0.2,
N#CC1=C(N)C2=CCCC[C@H]2[C@H](c2cccc(F)c2)C1(C#N)C#N,107,i,98,111,102,108,·,·,·,·,·,·,
Nc1nc(Nc2cccc(F)c2)nc(Nc2cccc(F)c2)c1[N+](=O)[O-],·,·,·,·,·,·,·,·,·,·,·,·,Yeast autofl DR=0;TORC1 bypass gr=3
N/C(=N\OC(=O)c1cccs1)C1(c2ccc(Cl)cc2Cl)CC1,100,i,126,98,105,98,·,·,·,·,·,·,
O=C(/C=C/Nc1ccccc1C(F)(F)F)c1ccco1,94,i,102,101,101,102,·,·,·,·,·,·,
COc1ccc(/C=C/C(=O)O)cc1Cl,114,i,116,96,105,102,·,·,·,·,·,·,
Clc1ccc(N=c2ssnc2Cl)cc1,86,i,156*,83,88,81,·,·,·,·,·,1.8,Yeast autofl DR=0.52;TORC1 bypass gr=3
COc1cc(NC(=O)c2ccc(C)cc2)ccc1NC(=O)c1cc2ccccc2o1,92,+,84,76,168,34,·,·,·,·,·,0.1,
O=S(=O)(c1ccccc1)N1N=C(c2cccs2)CC1c1cccc(O)c1 (stereo unspecified),108,i,99,157*,128,108,99,96,99,107,101,·,

# Compound activity (PubChem BioAssay)
